# Sampled rows, rich in hits. Any-hit rate of the full collection: about 3.5%.
# MITF inh: MITF inhibitors, primary screen, biochemical, AlphaScreen, human; Microphthalmia-associated transcription factor (Homo sapiens), O75030; actives 0.91% (n = 650,000); inhibition, % at 2.6 µM; AlphaScreen MITF homodimerization, bead proximity signal; in the data active = inhibition above about 50%;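 note: 0% = vehicle wells with protein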
# GPR151 ag: activators of human GPR151, primary screen, cell-based, PathHunter beta-arrestin, luminescence; G-protein coupled receptor 151 (Homo sapiens), Q8TDV0; PathHunter beta-arrestin GPR151 cells; activation, % at 11.2 µM; actives 1% (n = 650,000); in the data active = activation above about 4.9%;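 note: 0% = median of compound wells and 100% = cells with positive control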
# FBW7 activator: FBW7 E3 ligase activators, primary screen, biochemical, AlphaScreen, human; F-box/WD repeat-containing protein 7 (Homo sapiens), Q969H0; AlphaScreen FBW7–phospho-cyclin E peptide binding, activator screen; normalized activity (activation), % at 26.1 µM; actives 0.13% (n = 650,000); in the data active = normalized activity above about 1.9%;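 note: purified mutant Fbw7 with reduced substrate affinity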
# Target sequence (Q969H0 whole entry, looked up): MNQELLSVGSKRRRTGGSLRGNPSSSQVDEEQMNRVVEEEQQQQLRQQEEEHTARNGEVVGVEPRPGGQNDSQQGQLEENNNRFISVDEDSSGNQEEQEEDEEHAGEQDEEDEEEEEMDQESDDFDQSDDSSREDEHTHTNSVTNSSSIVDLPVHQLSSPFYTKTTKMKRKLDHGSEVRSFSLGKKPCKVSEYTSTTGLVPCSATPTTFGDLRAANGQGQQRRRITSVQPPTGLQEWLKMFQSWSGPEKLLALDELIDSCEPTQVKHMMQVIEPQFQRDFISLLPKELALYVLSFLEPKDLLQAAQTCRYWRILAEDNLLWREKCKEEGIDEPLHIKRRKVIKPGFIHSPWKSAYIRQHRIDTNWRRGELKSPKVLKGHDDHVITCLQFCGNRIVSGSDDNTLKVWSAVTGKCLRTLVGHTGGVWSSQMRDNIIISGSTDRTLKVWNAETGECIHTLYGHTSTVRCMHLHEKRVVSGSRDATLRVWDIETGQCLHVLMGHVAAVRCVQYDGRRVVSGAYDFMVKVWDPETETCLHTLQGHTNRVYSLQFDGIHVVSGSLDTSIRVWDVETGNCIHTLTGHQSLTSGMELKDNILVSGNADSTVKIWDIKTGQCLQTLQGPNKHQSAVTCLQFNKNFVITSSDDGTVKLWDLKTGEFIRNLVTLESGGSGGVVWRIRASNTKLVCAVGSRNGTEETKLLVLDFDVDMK
# TEAD-YAP inh: TEAD-YAP interaction inhibition, primary screen, TEAD-YAP interaction inhibitor project, luminescence, HEK-TIYL cells; TEAD-Gal4/YAP UAS-luciferase luminescence; inhibition, % at 9.12 µM; actives 1.4% (n = 640,000); AID 1259422, 2018; in the data active = inhibition above about 32%;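 note: 0% = median of test compound wells and 100% = reference inhibitor wells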
# * marks the source's active call; other numbers are inactive results.
SMILES,MITF inh,GPR151 ag,FBW7 activator,TEAD-YAP inh
C=CCOC(=O)C1=C(C)OC(N)=C(C#N)C1c1cc2cc(C)ccc2[nH]c1=O (configuration not stated),1,-1,0,59*
COc1ccc(C(=O)/C=C/Nc2ccc(O)cc2C)cc1OC,7,-1,0,-14
CN(C)S(=O)(=O)Nc1ccc(N2CCC(NCCc3ccncc3)CC2)cc1,7,0,0,2
O=C(NCCOc1ccc(Cl)cc1)c1cccc(C(=O)NCCOc2ccc(Cl)cc2)c1,7,0,0,6
Cc1ccc(Nc2nc(Cl)nc(Nc3ccc(C)cc3C)n2)c(C)c1,5,0,0,-1
O=C(Cn1c2ccccc2n2nc(-c3cccs3)nc12)c1ccccc1,-3,1,0,-7
COC(=O)c1cc(Nc2cc(OC)cc(OC)c2)c2cc(C)ccc2n1,1,1,0,41*
Cc1ccc(C(=O)COC(=O)c2ccccc2[N+](=O)[O-])cc1C,19,-4,0,49*
O=C(c1ccccc1)c1ccc2[nH]c(=O)c(Cc3ccccc3Cl)nc2c1,-7,-1,0,-12
CCOC(=O)C1=C(C)NC2=C(C(=O)CC(c3ccccc3)C2)C1c1ccsc1 (configuration not stated),-4,-1,0,44*
Cc1cccc(C)c1NC(=O)c1cc2c(=O)n3ccccc3nc2n1C,-9,1,0,37*
Cc1ccc(C(=O)Nc2ccc(S(=O)(=O)Nc3nc(C)cc(C)n3)cc2)c(C)c1,-2,3,0,-5
COC(=O)c1ccc(/C=C/C(=O)c2ccc(OC)c(OC)c2)cc1,-2,0,0,-8
COc1cccc(C(=O)Nn2c(-c3ccc(Br)cc3)nc3ccccc3c2=O)c1,8,0,0,3
Cc1cc(NS(=O)(=O)c2ccc(NC(=O)C3CC3c3ccccc3)cc2)nc(C)n1 (configuration not stated),-12,0,0,5
O=C(CN1CC(c2ccccc2)CC1=O)N1CCN(c2ccccn2)CC1 (configuration not stated),18,0,0,0
O=C(O)CCC(=O)Nc1cccc(-c2nc3cc4ccccc4cc3[nH]2)c1,-30,-6,0,34*
Nc1ccc(O)c2c1C(=O)c1c(cccc1[N+](=O)[O-])C2=O,88*,0,-1,0
COc1ccc2c(c1)c1c3n2CCN(Cc2ccccc2)C3=[N+](C)CC1,1,3,0,42*
Cc1c(NC(=O)c2cc(-c3ccccc3)nc3ccccc23)c(=O)n(-c2ccccc2)n1C,-3,0,0,33*
COc1cc2nc(Nc3cnccn3)nc(Nc3cc(OC)c(OC)c(OC)c3)c2cc1OC,15,1,0,33*
Cc1ccc(Cl)cc1NC(=O)C(=O)NC(C)C,1,1,0,1
Cc1ccc(/C=C/c2cc(=O)n3ccsc3n2)cc1,-8,-2,0,49*
CCOc1cc(/C=N/Nc2ccc(S(=O)(=O)O)cc2)ccc1O,47,0,0,18
CC(C)(C)c1cc(/C=C(\C#N)C(N)=S)cc(C(C)(C)C)c1O,-2,3,0,47*
SMILES,MITF inh,GPR151 ag,FBW7 activator,TEAD-YAP inh
Cc1csc(-c2cnc3ccc(NCCCO)nn23)c1,16,1,0,34*
O=[N+]([O-])c1cc2c(cc1CN1CCN(CCO)CC1)OCO2,18,-1,0,-1
O=[N+]([O-])c1cc(/C=N/Nc2ccccn2)c(O)c([N+](=O)[O-])c1,14,0,0,-3
Cc1nc2c(C(=O)NC3CC3)cnn2c(C)c1Cc1cccc(Cl)c1,4,-1,0,11
Cc1nc(C)n(-c2ccc(Nc3nccc(N(C)Cc4ccccc4)n3)cc2)n1,24,0,1,51*
NS(=O)(=O)c1cc(C(=O)NCCOc2ccc(Cl)cc2)c(Cl)cc1Cl,-7,-1,0,37*
Cc1c(NC(=O)CN(c2ccccc2F)S(C)(=O)=O)c(=O)n(-c2ccccc2)n1C,-7,1,0,1
O=C(N/N=C/c1cc(Br)c(Br)s1)c1ccncc1,1,0,-1,15
COc1cccc(-c2nnc(SCC(=O)Nc3ccccc3OC)n2-n2cccc2)c1,2,-1,0,50*
Cc1ccc(NS(=O)(=O)c2ccc3c(c2)C(=O)c2cc(S(=O)(=O)Nc4ccc(C)cc4C)ccc2-3)c(C)c1,15,0,0,3
Cc1cccc(CCNc2c(-c3ccccc3)c(=O)c2=O)c1,2,1,1,13
COc1cc(CNc2ccc3ncc(-c4cccc(O)c4)n3n2)cc(OC)c1OC,25,1,1,-21
Cc1ccc(Nc2nc(-c3ccc(O)cc3)cs2)nc1,-16,1,0,33*
O=S(=O)(Nc1ccc(F)c(F)c1)c1ccc(F)cc1,-2,-1,0,11
COc1ccc(C(NC(=O)C(C)C)c2ccc3cccnc3c2O)cc1 (configuration not stated),51*,-1,-2,75*
COc1ccc(CN2CCc3ccccc3C2)c(O)c1,-56,0,0,7
O=C(Nc1nc2ccc3ccccc3c2s1)c1ccccc1,2,-2,0,-9
COc1ccc(-c2cc(=O)c3cc(O)ccc3o2)cc1OC,-1,-1,0,-13
CC(=O)Nc1scc(-c2ccc3c(c2)OCO3)c1C#N,7,0,1,-13
CCCN(CCC)S(=O)(=O)c1cc2c3c(c1)CC(=O)N3CCC2,-3,0,0,-2
CCCNc1cc(Nc2ccccn2)nc(N)n1,-9,-1,0,34*
CCOC(=O)C(=CNc1ccccc1[N+](=O)[O-])C(=O)OCC,4,0,0,5
COc1ccc(C(NC(C)=O)c2c(O)ccc3ccccc23)cc1 (configuration not stated),-1,1,0,62*
CC(=O)C1=C(c2ccc([N+](=O)[O-])cc2)N(C(C)=O)n2cnnc2S1,-6,1,0,32*
O=[N+]([O-])c1ccccc1S(=O)(=O)N1CCN(CC2CC=CCC2)CC1 (configuration not stated),31,1,0,2

# High-throughput results as filed in PubChem BioAssay.
